According to PubChem BioAssay (NCATS):
Inconclusive results are not listed. Calls of active or inactive are those of the source. The call rests on the fitted dose curve.

test: Validation screen for inhibitors of Lassa infection (AID 463096); details: Lassa virus infection, cell-based; series mostly up to 46.1 µM; activity change, negative = inhibition: at the top concentration
On the % scale 0 is the no-effect control and ±100 the full control effect.

Structure (SMILES)	activity change, negative = inhibition	outcome
CC(C)NNC(=O)c1ccncc1	24.9% (inactive)	
CCn1cc(C(=O)O)c(=O)c2cc(F)c(N3CCNC(C)C3)c(F)c21 (centres undefined)	14.1% (inactive)	
C[N+](C)(C)CCCCCC[N+](C)(C)C		inactive
Cc1nc2c([nH]1)c(=O)n(C)c(=O)n2Cc1ccco1	-20.7% (inactive)	
CC(C)(Oc1ccc(C2CC2(Cl)Cl)cc1)C(=O)O (centres undefined)	-5.88% (inactive)	
CC(C)NCC(O)c1cc(O)cc(O)c1 (centres undefined)	-13.7% (inactive)	
COc1ccc2[nH]cc(CCNC(C)=O)c2c1	35.2% (inactive)	
CC(=O)OC(C)C[N+](C)(C)C (centres undefined)	2.56% (inactive)	
CCN(CC)CC#CCOC(=O)C(O)(c1ccccc1)C1CCCCC1 (centres undefined)	-15.2% (inactive)	
CCOC(=O)C1=C(C)NC(C)=C(C(=O)OC)C1c1cccc([N+](=O)[O-])c1 (centres undefined)	-19.7% (inactive)	
NC(N)=Nc1nc(CSCC/C(N)=N/S(N)(=O)=O)cs1	-13.1% (inactive)	
FC(F)(F)c1ccccc1-n1ccnc1	13.4% (inactive)	
O=c1[nH]cnc2[nH]ncc12	-5.38% (inactive)	
Nc1cc(=O)[nH]c(N)n1	10.9% (inactive)	
CCCCCCCCCCCCCCCC(=O)NCCO	8.36% (inactive)	
CC(C)NCC(O)c1ccc(NS(C)(=O)=O)cc1 (centres undefined)	-10.5% (inactive)	
CN1CCN(CC(=O)N2c3ccccc3C(=O)Nc3cccnc32)CC1	31.3% (inactive)	
O=C(O)CN(CCN(CC(=O)O)CC(=O)O)CCN(CC(=O)O)CC(=O)O	-18.9% (inactive)	
NC1CCN(c2cccc(Cl)n2)CC1	0.92% (inactive)	
Cn1c(=O)c2[nH]cnc2n(C)c1=O	17.8% (inactive)	
NCCCCCC(=O)O	5.4% (inactive)	
O=c1c(-c2ccc(O)cc2)coc2cc(O)cc(O)c12	-2.61% (inactive)	
O=C1NCC2(CCN(CCc3ccccc3)CC2)O1	13.4% (inactive)	
COc1cc(-c2ccc(=O)[nH]n2)ccc1OC(F)F	-6.14% (inactive)	
